The target of experiment [1] is Nucleoli Translocation, AR (gene 367) (UniProt P10275). Nature of the experiment: UPITT_HCI_U2OS_AR_TIF2_Nucleoli_Antagonist: University of Pittsburgh U2OS Androgen Receptor-Transcriptional Intermediary Factor 2 (AR-TIF2) Antagonism High Content Imaging Assay for Nucleoli Translocation (AID 2283997). The essentials:
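U2OS cells co-expressing red-fluorescent-tagged human AR and green-fluorescent-tagged TIF2, imaged by high-content microscopy for nucleolar red fluorescence. Antagonist mode against DHT; primary screen at 20 uM final (0.2% DMSO).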

The target is the same in experiment [2]. Nature of the experiment: UPITT_HCI_U2OS_AR_TIF2_Nucleoli_Agonist: University of Pittsburgh U2OS Androgen Receptor-Transcriptional Intermediary Factor 2 (AR-TIF2) Agonism High Content Imaging Assay for Nucleoli Translocation (AID 2283998). In short, it runs like this: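 Nucleolar translocation of AR-RFP, with TIF2-GFP coexpressed in human osteosarcoma U2OS, imaged by high-content fluorescence. Compounds tested singly at 20 uM final, confirmed in triplicate, then titrated 0.195–50 uM final; gain-of-signal relative to DMSO.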

The subject of the next experiment is DIO1 (gene 1733). Nature of the experiment: CCTE_GLTED_hDIO1: CCTE's human Deiodinase 1 (DIO1) Inhibition Assay, Great Lakes Toxicology and Ecology Division (GLTED) Lab (AID 2283987).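 Further: isolated human DIO1 enzyme in a cell-free setup rather than cells; enzyme activity read as free iodide liberated from substrate via Sandell-Kolthoff colorimetry.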 The essentials: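 Inhibition read as reduced iodide release: after 3 h of human DIO1 with chemical, free iodide is quantified colorimetrically (Sandell-Kolthoff cerium/arsenic reaction). Triplicate plates, DMSO baseline.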

Experiment [3] is described as follows: CCTE_Harrill_HTTr_Viability_PRF_DMEM_24hr: (Pilot) CCTE's 24-hour Cell Viability Assessment for the High-Throughput Transcriptomics (HTTr) Platform, in MCF-7 cells cultured in phenol red-free DMEM + 10% charcoal-stripped fetal bovine serum, Harrill Lab (AID 2283980; active means hit-call score of the fitted dose curve at least 0.9, where 1 is the maximum; inactive means score below 0.9). In short, it runs like this: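 MCF-7 cells in phenol red-free DMEM with 10% charcoal-stripped FBS, eight-point dilution series, 24 h exposure. Membrane integrity by propidium iodide exclusion with high content imaging; bidirectional fit vs DMSO.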

Experiment [4] is described as follows: CCTE_Harrill_HTTr_Apoptosis_DMEM_6hr: (Pilot) CCTE's 6-hour Apoptosis Assessment for the High-Throughput Transcriptomics (HTTr) Platform, in MCF-7 cells cultured in DMEM + 10% fetal bovine serum, Harrill Lab (AID 2283981; active means hit-call score of the fitted dose curve at least 0.9, where 1 is the maximum; inactive means score below 0.9). In short, it runs like this:
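Caspase-3/7 activation read by high content imaging with CellEvent Caspase 3/7 Green in MCF-7 cells (DMEM + 10% FBS), 6 h after dosing; eight-point dilution series. Bidirectional fitting relative to DMSO baseline.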

Experiment [5] can be described thus: CCTE_Harrill_HTTr_Apoptosis_DMEM_12hr: (Pilot) CCTE's 12-hour Apoptosis Assessment for the High-Throughput Transcriptomics (HTTr) Platform, in MCF-7 cells cultured in DMEM + 10% fetal bovine serum, Harrill Lab (AID 2283982; active means hit-call score of the fitted dose curve at least 0.9, where 1 is the maximum; inactive means score below 0.9). The essentials:
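MCF-7 cells in DMEM + 10% FBS, exposed 12 h to an eight-point dilution series; caspase-3/7 activation imaged with CellEvent Green. Bidirectional fit versus DMSO.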

Experiment [6] can be described thus: CCTE_Harrill_HTTr_Apoptosis_DMEM_24hr: (Pilot) CCTE's 24-hour Apoptosis Assessment for the High-Throughput Transcriptomics (HTTr) Platform, in MCF-7 cells cultured in DMEM + 10% fetal bovine serum, Harrill Lab (AID 2283983; active means hit-call score of the fitted dose curve at least 0.9, where 1 is the maximum; inactive means score below 0.9). In short, it runs like this:
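MCF-7 cells in DMEM + 10% FBS, eight-point dilution series, 24 h exposure. Caspase-3/7 activation imaged by high-content imaging with CellEvent Caspase 3/7 Green. Bidirectional curve fitting against DMSO baseline.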

Experiment [7] is described as follows: CCTE_Harrill_HTTr_Apoptosis_PRF_DMEM_6hr: (Pilot) CCTE's 6-hour Apoptosis Assessment for the High-Throughput Transcriptomics (HTTr) Platform, in MCF-7 cells cultured phenol red-free DMEM + 10% charcoal-stripped fetal bovine serum, Harrill Lab (AID 2283984; active means hit-call score of the fitted dose curve at least 0.9, where 1 is the maximum; inactive means score below 0.9). In short, it runs like this: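 MCF-7 cells in phenol red-free DMEM + 10% charcoal-stripped FBS, eight-point dilution series, 6 h exposure. Caspase-3/7 activation imaged by high-content imaging with CellEvent Caspase 3/7 Green; bidirectional fit versus DMSO baseline.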

Experiment [8] in a line: CCTE_Harrill_HTTr_Apoptosis_PRF_DMEM_12hr: (Pilot) CCTE's 12-hour Apoptosis Assessment for the High-Throughput Transcriptomics (HTTr) Platform, in MCF-7 cells cultured in phenol red-free DMEM + 10% charcoal-stripped fetal bovine serum, Harrill Lab (AID 2283985; active means hit-call score of the fitted dose curve at least 0.9, where 1 is the maximum; inactive means score below 0.9). An excerpt:
This is a cell-based assay that evaluates apoptosis using high content imaging to evaluate activation of caspase-3/7 using the CellEvent Caspase 3/7 Green detection reagent in 384-well format.One of seven assay components measured from the CCTE_Harrill_HTTr_Apoptosis assay. This was part of a pilot experiment. This is a cell-based assay that evaluates apoptosis in MCF-7 cells cultured in phenol red-free DMEM + 10% charcoal-stripped fetal bovine serum. High content imaging is used to evaluate activation of caspase-3/7 using the CellEvent Caspase 3/7 Green detection reagent. Measurements are taken at 12 hours after chemical dosing in 384-well format.The assay component endpoint CCTE_Harrill_HTTr_Apoptosis_PRF_DMEM_12hr was analyzed with bidirectional fitting relation to DMSO as the negative control and baseline of activity. Using a type of viability reporter, gain-of-signal activity can be used to evaluate activation of caspase-3/7 using the CellEvent Caspase 3/7 Green detection reagent to understand changes in apoptosis. To generalize the intended target to other relatable targets, this assay endpoint is annotated to cell cycle, where the subfamily is apoptosis.
Chemicals were tested in MCF7 cells in an eight point dilution series with a twelve hour exposure duration.

Experiment [9] is described as follows: CCTE_Harrill_HTTr_Apoptosis_PRF_DMEM_24hr: (Pilot) CCTE's 24-hour Apoptosis Assessment for the High-Throughput Transcriptomics (HTTr) Platform, in MCF-7 cells cultured in phenol red-free DMEM + 10% charcoal-stripped fetal bovine serum, Harrill Lab (AID 2283986; active means hit-call score of the fitted dose curve at least 0.9, where 1 is the maximum; inactive means score below 0.9). In short, it runs like this: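 MCF-7 cells in phenol red-free DMEM with 10% charcoal-stripped FBS, exposed 24 h across an eight-point dilution series. Caspase-3/7 activation imaged with CellEvent Green by high content imaging; bidirectional fitting against DMSO.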

SMILES strings stand for the structures. Where “and” joins values, the source holds several entries; their conditions need not be identical. Equal entries are not always repeated. Records with an inconclusive call do not appear. Calls of active or inactive are those of the source. How the source made its calls, unless noted: active means hit-call score of the fitted dose curve at least 0.9, where 1 is the maximum; inconclusive means response in the unintended direction; inactive means score below 0.9.

As usually defined, the AC50 is the concentration giving half of the maximal activity seen.

Nucleoli Translocation, AR (gene 367), sequence (P10275 whole entry, looked up): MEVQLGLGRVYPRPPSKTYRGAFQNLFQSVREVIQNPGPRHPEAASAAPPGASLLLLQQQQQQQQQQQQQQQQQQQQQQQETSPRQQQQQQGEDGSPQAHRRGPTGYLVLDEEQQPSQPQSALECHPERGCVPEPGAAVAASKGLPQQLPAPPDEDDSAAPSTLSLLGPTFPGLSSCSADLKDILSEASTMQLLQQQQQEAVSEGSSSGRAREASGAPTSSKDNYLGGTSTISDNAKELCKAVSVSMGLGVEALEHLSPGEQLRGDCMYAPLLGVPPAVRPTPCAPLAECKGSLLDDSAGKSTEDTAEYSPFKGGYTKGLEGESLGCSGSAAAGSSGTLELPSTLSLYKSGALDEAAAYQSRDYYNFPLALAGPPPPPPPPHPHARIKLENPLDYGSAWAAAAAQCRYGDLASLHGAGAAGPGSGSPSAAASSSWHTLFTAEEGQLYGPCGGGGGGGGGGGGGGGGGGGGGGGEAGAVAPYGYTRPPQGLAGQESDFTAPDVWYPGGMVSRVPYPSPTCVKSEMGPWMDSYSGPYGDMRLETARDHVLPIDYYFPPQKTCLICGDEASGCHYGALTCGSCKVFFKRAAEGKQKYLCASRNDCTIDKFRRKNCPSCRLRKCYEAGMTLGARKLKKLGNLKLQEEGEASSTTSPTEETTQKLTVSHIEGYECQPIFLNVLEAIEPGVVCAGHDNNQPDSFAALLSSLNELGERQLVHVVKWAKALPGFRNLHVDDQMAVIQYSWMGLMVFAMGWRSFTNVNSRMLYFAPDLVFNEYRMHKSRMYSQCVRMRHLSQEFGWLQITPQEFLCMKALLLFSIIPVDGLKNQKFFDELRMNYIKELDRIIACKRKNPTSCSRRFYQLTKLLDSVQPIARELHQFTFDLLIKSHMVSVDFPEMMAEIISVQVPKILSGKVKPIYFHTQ

Regarding `CCC(=O)C(CC(C)N(C)C)(c1ccccc1)c1ccccc1` (stereo not given), the compound was called inactive in experiment [1] and in experiment [2]. As to `COP(=S)(OC)Oc1cc(Cl)c(Cl)cc1Cl`, the compound was classed as inactive in experiment [1] and in experiment [2].

Take `COP(=S)(OC)Oc1ccc(Sc2ccc(OP(=S)(OC)OC)cc2)cc1`: the AC50 with DIO1 (gene 1733) was 1.19 µM (active). The result in [1] and in experiment [2] was inactive. Regarding `C=CC(=O)OCCCCCC(C)C`, the AC50 in the experiment with DIO1 (gene 1733) was 30.8 µM (active). Besides, the call in [1] and in experiment [2] was inactive. As to `CCC(C)(C)c1ccc(O)c(C(C)(C)CC)c1`, in the experiment on DIO1 (gene 1733), the AC50 is 46.1 µM (active). Turning to `CC(C)c1cccc(C(C)C)c1O`, the result in [1] and in experiment [2] was inactive. As to `COP(=O)(OC)O/C(=C\Cl)c1cc(Cl)c(Cl)cc1Cl`, the AC50 with DIO1 (gene 1733) was 48.7 µM (active); in experiment [1] it was 50 µM (active). For the same compound, the compound was classed as inactive in experiment [2]. For the compound `CC(C)(c1ccc(OCC2CO2)cc1)c1ccc(OCC2CO2)cc1` (stereo not given), the values for the AC50 (in the experiment with DIO1 (gene 1733); in experiment [1]) were 1.37 µM (active) and 50 µM (active), respectively. Besides, in experiment [2], the result was inactive. For the compound `CCCCCCCCc1ccc(O)cc1`, the AC50 in the experiment with DIO1 (gene 1733) was 57.1 µM (active).

In the case of `C=CCc1ccc(OC)cc1`, the compound was classed as inactive in experiment [1].

As for `ClC1(Cl)C2(Cl)C3(Cl)C4(Cl)C(Cl)(Cl)C5(Cl)C3(Cl)C1(Cl)C5(Cl)C24Cl` (stereo not given), the outcome in experiment [1] was inactive.

For `CC(C)CCCCCCOC(=O)c1ccccc1C(=O)OCCCCCCC(C)C`, the outcome in experiment [1] was inactive. `CC12CC1(C)C(=O)N(c1cc(Cl)cc(Cl)c1)C2=O` (stereo not given): the AC50 in experiment [1] is 0.134 µM (active). Moreover, in experiment [2], the result was inactive. Turning to `CC(=O)[O][Hg][c]1ccccc1`, the AC50 in experiment [1] is 0.29 µM (active). In addition, the compound was classed as inactive in experiment [2]. Regarding `Cl/C=C\C[N+]12CN3CN(CN(C3)C1)C2`, in experiment [1], the AC50 is 50 µM (active). The call in [2] was inactive. For the compound `Cc1ccc2ccccc2c1C`, the call in [1] and in [2] was inactive. As for `Clc1ccc(COC(Cn2ccnc2)c2ccc(Cl)cc2Cl)cc1` (stereo not given), the half-maximal activity concentration (AC50) is 10.1 µM (active) in [1] and 50 µM (active) in experiment [2]. As to `CCSC(C)CC1CC(=O)C(C(CC)=NOC/C=C/Cl)=C(O)C1` (stereo not given), the compound was classed as inactive in [1] and in experiment [2].

Regarding `O=C1C2(Cl)C3(Cl)C4(Cl)C(Cl)(Cl)C5(Cl)C3(Cl)C1(Cl)C5(Cl)C24Cl` (stereo not given), the AC50 was 13.3 µM (active) in experiment [1] and 12.7 µM (active) in [2]. As to `Cc1ccccc1C(=O)Nc1cccc(OC(C)C)c1`, the result in experiment [1] and in experiment [2] was inactive. As to `CCOP(=S)(OCC)Oc1nc(Cl)c(Cl)cc1Cl`, the AC50 in [1] is 50 µM (active). Besides, the call in experiment [2] was inactive.

As for `CN(CCCC(=O)c1cccnc1)N=O`, the call in experiment [1] and in [2] was inactive.

For the compound `C[C@@H]1C[C@@H]([C@H](O)CC2CC(=O)NC(=O)C2)C(=O)[C@@H](C)C1`, the AC50 in experiment [3] was 9.42 µM (active). The result in [4], in experiment [5], in [6], in experiment [7], in experiment [8] and in experiment [9] was inactive.

As to `C[C@H]1CCCC(=O)CCC/C=C/c2cc(O)cc(O)c2C(=O)O1`, the values for the concentration at half-maximal activity (AC50) in [1] and in [2] were 6.39 µM (active) and 80.6 µM (active), respectively. Consider `CC(C)(C)CC(C)(C)c1ccc(O)cc1`, for which the AC50 with DIO1 (gene 1733) is 90.7 µM (active). With `CCC1(c2ccc(N)cc2)CCC(=O)NC1=O` (stereo not given), the result in experiment [1] was inactive. The same measure, in the same setting: the entry for `O=[N+]([O-])c1ccc(O)c([N+](=O)[O-])c1` is “inactive”. For `C[C@H]1O[C@@H](O[C@H]2[C@@H](O)C[C@H](O[C@H]3[C@@H](O)C[C@H](O[C@H]4CC[C@@]5(C)[C@H](CC[C@@H]6[C@@H]5CC[C@]5(C)[C@@H](C7=CC(=O)OC7)CC[C@]65O)C4)O[C@@H]3C)O[C@@H]2C)C[C@H](O)[C@@H]1O`, the AC50 in experiment [1] is 8.23 µM (active) and 5.95 µM (active). In experiment [2], the outcome was inactive. In the case of `O=c1[nH]c(=O)[nH]c(=O)[nH]1`, the compound was classed as inactive in [1] and in experiment [2]. On to `O=C1C(Cl)=C(Cl)C(=O)c2ccccc21`, for which the AC50 in the experiment with DIO1 (gene 1733) was 20 µM (active). As for `COP(=O)(OC)OC`, the call in experiment [1] and in [2] was inactive.

Consider `c1cc[c]([Hg][c]2ccccc2)cc1`, for which, in experiment [1], the AC50 was 70.3 µM (active). Besides, the result in experiment [2] was inactive. As for `O=C(O)C(F)(F)C(F)(F)C(F)(F)C(F)(F)C(F)(F)C(F)(F)C(F)(F)C(F)(F)C(F)(F)C(F)(F)F`, in the experiment with DIO1 (gene 1733), the AC50 is 157 µM (active) and 18 µM (active).

The values above are taken from PubChem BioAssay (EPA / NIEHS).
